Compound activity (PubChem BioAssay)
Sampled rows, rich in hits. Any-hit rate of the full collection: about 1.2%.
PKA-R2B activ – activators of PKA-R2B holoenzyme, primary screen, biochemical, fluorescence polarization, Cy5-IP20, human; cAMP-dependent protein kinase catalytic subunit beta (Homo sapiens) + cAMP-dependent …; PKA-R2B holoenzyme dissociation; R2B truncated from residue 108, S112A mutant; 0% DMSO only, 100% 113 µM cGMP; activation, % at 11.4 µM; hit rate 0.079% among 340,000; AID 504700, 2011;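 active = activation above a cutoff set at the mean over all compounds plus 3 SD, cut at about 18% in these data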;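 also: higher means more holoenzyme dissociation and a rise in polarization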
Target sequence (P31323 whole entry, looked up, other chains not shown, the tested form may be a part): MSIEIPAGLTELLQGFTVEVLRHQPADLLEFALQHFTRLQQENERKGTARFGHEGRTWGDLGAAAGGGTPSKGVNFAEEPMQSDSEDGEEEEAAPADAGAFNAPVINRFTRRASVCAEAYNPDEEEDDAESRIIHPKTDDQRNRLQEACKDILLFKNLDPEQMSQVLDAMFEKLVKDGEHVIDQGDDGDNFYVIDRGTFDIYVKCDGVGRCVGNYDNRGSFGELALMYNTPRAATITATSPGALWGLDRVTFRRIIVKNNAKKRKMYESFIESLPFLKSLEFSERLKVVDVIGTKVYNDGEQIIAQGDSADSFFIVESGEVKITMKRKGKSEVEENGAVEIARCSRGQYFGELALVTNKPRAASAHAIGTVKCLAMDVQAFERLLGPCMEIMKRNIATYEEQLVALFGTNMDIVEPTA
NR1D1 modulator – modulators of Rev-erb alpha DNA binding, primary screen, biochemical, FITC-DNA, fluorescence polarization, uHTS; Nuclear receptor subfamily 1 group D member 1 (Homo sapiens), P20393; Rev-erbα–FITC-DNA binding, 90 min; activity, % at 10 µM; hit rate 0.79% among 370,000;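 active = activity above about 14%, limit read from the data; passing the limit was not always enough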;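 also: 0% = DMSO wells with 35 nM protein and 100% = DMSO wells with 750 nM protein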
PKA-R1A act – activators of PKA-R1A holoenzyme, primary screen, biochemical, fluorescence polarization, Cy5-IP20, bovine R1A, mouse PKAc; PKA-R1A dissociation; scaled: DMSO 0%, 113 µM cGMP 100%; hit rate 0.083% among 340,000; AID 504707, 2011; activation, % at 11.4 µM; cAMP-dependent protein kinase type I-alpha regulatory subunit (Bos taurus) + …;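 active = percent activation above the mean of all tested compounds plus 3 SD, cut at about 19% in these data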;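 also: higher means more PKAc released from R1A so a rise in polarization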
PG9 binder – binders of HIV-1 gp120 antibody PG9, primary screen, biochemical, TR-FRET; HIV-1 gp120 / PG9 antibody interaction; TR-FRET gp120-PG9 antibody binding; inhibition, % at 6.7 µM; hit rate 0.43% among 360,000; AID 624416, 2012; in the data active = inhibition above about 8.5%
Rev-erbA confirm – modulators of Rev-erb alpha DNA binding, confirmation, biochemical, FITC-DNA, fluorescence polarization, single point. 90 min. hit rate 61% among 3,000. shares compounds with NR1D1 modulator. activation, % at 25 µM;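 active = activation at or above a set limit, or at least 3 SD above the negative control mean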;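 also: 0% = 35 nM protein with DMSO and 100% = 750 nM protein high control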
RORg DNA counter – modulation of RORgamma DNA binding, dose response, counter-screen for Rev-erb alpha modulator project, biochemical, fluorescence polarization, FITC-DNA; hit rate 8% among 910; AID 1259320, 2017; shares compounds with NR1D1 modulator; purified RORgamma protein-FITC-DNA binding; IC50, µM;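 active = Compounds whose fitted half-maximal concentration for disrupting protein-DNA binding is below 10 micromolar; the record names Rev-erb in its text, so the target is in doubt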
Numbers without * were called inactive; i = inactive; nt = no result given.

SMILES | PKA-R2B activ | NR1D1 modulator | PKA-R1A act | PG9 binder | Rev-erbA confirm | others
Brc1ccc(-c2nn3c(-c4ccccc4)nnc3s2)cc1 | nt | 34* | nt | nt | 71* | RORg DNA counter=2.9*
Cc1n[nH]c(C)c1CCNC(=O)C1CCC(=O)N(Cc2ccccc2F)C1 (stereo not given) | -14 | 17* | -3 | 0 | 0
Cc1cccc(C(=O)OCC(=O)c2cccc(Br)c2)c1O | 3 | 19* | 6 | 1 | 5
O[C@H](COc1cccc(Br)c1)CN1CCC(C(O)(c2ccccc2)c2ccccc2)CC1 | nt | 10 | nt | nt | nt
O=C(Nc1ccccc1)Nc1c(-c2ccccc2)nc2ncccn12 | nt | -4 | nt | nt | nt
CCOC(=O)c1c(N)sc(N)c1C(=O)OCC | 3 | 2 | -8 | -8 | nt
COC(=O)[C@H]1C[C@@]2(C3C=CC=C3)c3ccccc3N[C@H]2N1 | nt | 5 | nt | nt | nt
O=C(CSC1=NCCS1)NC(NC(=O)CSC1=NCCS1)c1ccccc1 | 0 | -1 | -8 | 1 | nt
COc1ccc(-n2c(SCc3cccc4ccccc34)nnc2-c2ccccc2)cc1 | nt | 7 | nt | nt | nt
N#Cc1nc(-c2ccccc2F)oc1N1CCN(C(=O)c2ccco2)CC1 | -7 | -1 | -4 | 0 | nt
O=C(NC1=NC2(C=C3CCCCC3n3c(=O)n(-c4ccccc4)c(=O)n32)CN1CC1CC1)c1ccccc1 (stereo not given) | nt | -1 | nt | nt | nt
CC(=O)c1cc(-c2cccc([N+](=O)[O-])c2)c(=O)n2c1CCC2 | nt | -6 | nt | nt | nt
O=C(NN1C(=O)/C(=C/c2ccc(O)c([N+](=O)[O-])c2)SC1=S)c1ccccc1Cl | 1 | 17* | 1 | -2 | 28*
CCCCC(=O)N=c1sc2c(OC)ccc(OC)c2n1C | 4 | 23* | 0 | -1 | 8
Clc1ccc2nc(N3CCNCC3)nc(-c3ccccc3)c2c1 | -6 | 5 | -10 | -1 | nt
CCOC(=O)C1=C(c2ccccc2)O/C(=C(\C(=O)OC)C(F)(F)F)S1 | 10 | 25* | -2 | -3 | 18*
C/C=C/C(=O)N1CCC(C(=O)NC2CCCc3ccccc32)CC1 (stereo not given) | nt | 6 | nt | nt | nt
Cc1ccc(OCCn2c(CCNC(=O)c3ccc(F)cc3F)nc3ccccc32)cc1 | nt | 4 | nt | nt | nt
COC(=O)C1CN(Cc2ccc(OC)cc2)CCS(=O)(=O)N1Cc1ccc(F)cc1 (stereo not given) | nt | 2 | nt | nt | nt
O=C(CSc1nc2ccccc2c(=O)n1-c1ccc(F)cc1)Nc1ccc(Cl)c(S(=O)(=O)N2CCOCC2)c1 | 1 | 63* | -10 | 0 | 33* | RORg DNA counter=>40
CCOc1ccc(C=NNC(=O)c2cc(-c3ccc(Cl)cc3)n[nH]2)cc1 | nt | 1 | nt | nt | nt
CCC[C@H]1[C@@H](N(C)Cc2cccs2)CC[C@@]23CCCN2C(=O)CCC[C@@H]13 | nt | 43* | nt | nt | 52* | RORg DNA counter=>40
C#CCNC(=O)c1cnn(-c2ccccc2)c1N | nt | 1 | nt | nt | nt
COc1ccc(-c2cc3ccc(OCC(C)=O)cc3oc2=O)cc1OC | -1 | 19* | -3 | -1 | 15
O=C(CN1CCN(c2nc(-c3ccccc3)cs2)CC1)Nc1ccc(Cl)c(Cl)c1 | nt | -5 | nt | nt | nt
SMILES | PKA-R2B activ | NR1D1 modulator | PKA-R1A act | PG9 binder | Rev-erbA confirm | others
Cc1ccc(-c2c(C)sc(=NC(=O)c3ccco3)n2C)cc1 | 3 | 37* | 1 | 1 | 16*
CCc1ccc(-c2cc(C(F)(F)F)n3nc(C(=O)Nc4cnn(Cc5ccccc5C)c4)cc3n2)s1 | 1 | 37* | -4 | 0 | 13
FC(F)(F)c1cc(-c2cccs2)nc2cc(-c3ccccc3)nn12 | 2 | 33* | 0 | 6 | 14
CCCCN(C(=O)c1ccc(-c2ccc(Cl)cc2)o1)c1c(N)n(CC(C)C)c(=O)[nH]c1=O | -13 | 18* | -9 | -2 | -16
CCOC(=O)C1=CN(C)CCC1=O | -1 | 1 | -6 | 0 | nt
CCC(CC)COC(=O)C1=C(C)NC(=O)NC1c1ccccc1Br (stereo not given) | -6 | 17* | -10 | -1 | 15
COc1ccc(C2/C(=C(\O)c3ccc(OC)c(Cl)c3)C(=O)C(=O)N2CCN(C)C)cc1 (stereo not given) | 0 | -4 | 2 | 1 | nt
CCCCN1C(=O)/C(=C/C=C2\SCCN2C)SC1=S | -8 | 126* | -5 | -2 | 47* | RORg DNA counter=>40
COC(=O)c1sc(NC(=O)COc2c(C)cccc2C)nc1C | -4 | 3 | -12 | 0 | nt
O=C(CSc1nc(Cc2ccccc2)nc2ccccc12)Nc1ccc2c(c1)OCCO2 | -1 | 33* | -3 | 8 | 27*
Cn1nc(CC(=O)Nc2ccc3c(c2)CCC3)c2ccccc2c1=O | -17 | 20* | -9 | -1 | 17*
N#Cc1ccc(-c2cccnc2)nc1SCc1ccc(Cl)c(Cl)c1 | -4 | 16 | 5 | 1 | nt
CC(C)CC[n+]1ccn(-c2nc3ccccc3nc2[N-]S(=O)(=O)c2ccccc2)c1 | -2 | -4 | -7 | 0 | nt
Cc1cccc(C)c1NC(=O)COC(=O)c1cc(-c2cccnc2)nc2ccccc12 | 7 | 19* | -4 | 2 | 21*
CC(Sc1nc2ccccc2c(=O)n1C)C(=O)Nc1ccc2c(c1)OCCO2 (stereo not given) | -2 | 27* | -4 | 2 | 12*
COc1ccc(C2Nc3ccccc3C(=O)N2Cc2ccco2)cc1COc1c(C)cc(NC(C)=O)cc1C (stereo not given) | nt | 1 | nt | nt | nt
Cc1cccc(/C=N/NC(=O)c2ccccc2OCc2cccc(Br)c2)n1 | -3 | -2 | -7 | 0 | nt
Cc1c(Cl)cccc1NC(=O)Cn1cc(C(F)(F)F)cc(Cl)c1=O | -9 | 44* | 10 | 0 | 43* | RORg DNA counter=i
CO/N=C(/C(=O)N[C@H]1C(=O)N2C(C(=O)O)=C(COC(N)=O)CSC12)c1ccco1 (stereo not given in full) | nt | 1 | nt | nt | nt
O=C(Nc1ccc(Oc2ccccc2)nc1)[C@H]1O[C@@H](n2ccc(=O)[nH]c2=O)[C@H](O)[C@@H]1O | nt | 20* | nt | 1 | -1
O=C(CSc1nnc(-c2cccs2)n1-c1cccc(Cl)c1)c1cccc2c1OCCO2 | 16 | 79* | 4 | 0 | 85* | RORg DNA counter=>40
Cc1ccc(NC(=S)NC(=O)c2ccccc2)cc1NC(=S)NC(=O)c1ccccc1 | 2 | 21* | -2 | 6 | 1
